Hits are enriched below; roughly 4.8% of the tested compounds scored in any of these assays.
NF-kB neuron act: compounds increasing NF-kB expression in human neuronal cells. fold change at 12.5 µM. NF-kB reporter expression; hits give high values. 1.6% of 190,000 active. AID 1239; in the data active = fold change above about 3.3
STAT1 activator: activators of IFN-gamma induced STAT1 signaling; NIH 3T3 STAT1-luciferase reporter, luminescence; 100% = IFN-gamma alone, no compound; activation (% of control), % at 5.5 µM; 2.6% of 200,000 active; AID 932;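 active = activation above the screen-wide mean activation plus 3 SD, cut at about 130% in these data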;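 also: raw ratio to IFN-gamma control signal so 100% means no change and 0% no light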
Hsp70 act: switches on Hsp70 transcription; HeLa Hsp70 promoter luciferase reporter, luminescence; scaled: vehicle 0, proteasome-inhibitor control 100%; activation, % at 10 µM; 0.04% of 200,000 active; AID 1203;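 active = activation above the mean across all tested compounds plus 3 SD, cutoff set per campaign, cut at about 5.5% in these data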;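 also: 100% = MG132 at 30 µM as the positive control and 0% = DMSO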
APP 5UTR inh: APP translation inhibition. SH-SY5Y APP 5'UTR-luciferase reporter, luminescence. inhibition, % at 2 µM. 0.82% of 190,000 active. AID 1285;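 active = inhibition above a set limit, derived from the sample mean plus 3 SD, cut at about 45% in these data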
APP 5'UTR act: APP 5'UTR luciferase reporter activation | 1% of 190,000 active | SH-SY5Y APP 5'UTR luciferase reporter, luminescence; zero percent = DMSO vehicle wells | activation, % at 2 µM;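 active = activation above a set limit, based on mean plus 3 SD of controls, cut at about 140% in these data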
Wee1 degr inh: inhibitors of human Wee1 degradation | HeLa Luc-Wee1K328M stability, luciferase luminescence; 100% = proteasome inhibitor MG132 effect | reporter increase, % at 5 µM | 1.2% of 220,000 active;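 active = activation above the mean of all tested compounds plus 3 SD, set per screening run, cut at about 8.8% in these data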;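 also: cells exposed to compound for 20 h before luminescence read; 0% = DMSO alone and 100% = MG132 at 30 µM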
Target sequence (P30291 whole entry K328M): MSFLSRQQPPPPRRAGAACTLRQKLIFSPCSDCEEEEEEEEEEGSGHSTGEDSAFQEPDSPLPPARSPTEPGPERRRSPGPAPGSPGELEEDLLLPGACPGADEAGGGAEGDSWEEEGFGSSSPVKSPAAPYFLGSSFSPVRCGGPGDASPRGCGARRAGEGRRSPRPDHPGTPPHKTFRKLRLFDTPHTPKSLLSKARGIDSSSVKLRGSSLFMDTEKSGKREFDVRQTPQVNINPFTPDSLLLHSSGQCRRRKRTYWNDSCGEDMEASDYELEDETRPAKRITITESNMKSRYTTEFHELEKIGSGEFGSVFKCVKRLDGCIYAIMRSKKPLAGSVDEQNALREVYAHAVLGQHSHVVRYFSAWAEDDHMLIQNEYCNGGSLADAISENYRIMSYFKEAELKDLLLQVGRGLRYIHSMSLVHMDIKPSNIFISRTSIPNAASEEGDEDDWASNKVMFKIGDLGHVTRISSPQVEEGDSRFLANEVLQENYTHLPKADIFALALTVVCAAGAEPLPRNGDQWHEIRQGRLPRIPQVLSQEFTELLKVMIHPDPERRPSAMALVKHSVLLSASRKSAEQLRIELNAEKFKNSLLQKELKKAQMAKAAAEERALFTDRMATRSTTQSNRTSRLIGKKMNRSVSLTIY
* hit, by the source's call; . = not tested or not shown.

SMILES	NF-kB neuron act	STAT1 activator	Hsp70 act	APP 5UTR inh	APP 5'UTR act	Wee1 degr inh
O=C1NC(=O)N(CCc2ccc(F)cc2)C(=O)/C1=C\C=C\c1ccccc1	1.38	110.4	0.2	30.6	-30.6	-3.1
O=C(c1cc(-c2ccccc2)on1)N1CCC2(CC1)OCCO2	5.25*	137.2*	0.2	-49.6	49.6	1.4
CC1(C)C[C@H]2C=C(C=O)[C@]3(C=O)C[C@]3(C)[C@H]2C1	2.03	124.1	-0.3	95.7*	-95.7	-0.8
CC1CCC/C=C/C2CC(O)CC2C(O)/C=C/C(=O)O1 (stereo unspecified)	0.46	52.1	-0.6	94.4*	-94.4	-3.8
c1cc2n(c1)-c1c(ccc3c1OCO3)CNC2c1ccc2c(c1)OCO2 (stereo unspecified)	0.83	101.9	0.1	-5.4	5.4	0.1
C[C@H]1CCC[C@@H](O)CCC/C=C/c2cc(O)cc(O)c2C(=O)O1	1.28	107.9	-0.2	3.1	-3.1	0.3
O=C(Nc1ccc(OC(=O)N2CCCCC2)cc1)N1CCOCC1	0.64	65.6	-0.4	52.0*	-52.0	-1.4
C=CCn1c(O)c(C(C)=NC2CC2)c(=O)[nH]c1=O	1.21	101.7	-0.2	-4.6	4.6	5.7
Cc1ccc(N2C(=O)NC(=O)/C(=C\C=C\c3ccco3)C2=O)cc1C	0.9	99.7	-0.2	47.4*	-47.4	-2.4
Cc1[nH]c2c(C(F)(F)F)cccc2c1CCN	0.99	97.6	-0.5	47.6*	-47.6	-1.0
Cc1cc(N2CCCC2)ccc1C=C(C#N)C#N	1.45	99.4	-0.2	-7.1	7.1	4.5
Cc1cc(C=C2C(=O)NC(=S)NC2=O)c(C)n1C1CCCC1	1.55	135.6*	0.0	-22.0	22.0	-1.7
c1cncc(C2Nc3cccc4cccc(c34)N2)c1	.	.	.	.	.	11.5*
C=CCN1C(=O)NC(=O)/C(=C/C=C/c2ccccc2)C1=O	1.12	89.4	-0.4	73.8*	-73.8	3.0
COC(=O)C(O)(c1ccc(N(C)C)cc1)C(F)(F)F (stereo unspecified)	1.12	111.0	0.2	4.4	-4.4	-2.0
C=CCn1c(O)c(C(C)=NC2CCN(Cc3ccccc3)CC2)c(=O)[nH]c1=O	.	.	.	.	.	10.7*
Cc1c(P(=S)(c2ccccc2)c2ccccc2)[n+]2ccccc2n1C	1.88	97.6	0.1	10.5	-10.5	-0.5
O=C(C1CC(c2ccc(Cl)c(Cl)c2)=NO1)N1CCC2(CC1)OCCO2 (stereo unspecified)	2.4	128.4	0.2	-69.8	69.8	9.8*
O=c1[nH]c(=O)n(Cc2ccc(F)cc2)c(O)c1C=NCC1CCCO1 (stereo unspecified)	1.67	99.5	0.0	-3.7	3.7	8.9*
CC(C)c1oc(=O)cc2c1[C@@H](O)[C@H]1OC(=O)[C@@]3(C)C[C@@H](O)[C@@H](O)[C@@]2(C)C13 (stereo partly specified)	6.99*	82.3	-0.1	-16.9	16.9	1.1
C[N+]12CCC(CC1)C(C(O)(c1ccccc1)c1cccs1)C2 (stereo unspecified)	4.14*	103.4	-0.2	7.0	-7.0	-1.7
Nc1ccccc1C(=O)OCc1ccc([N+](=O)[O-])cc1	1.98	136.3*	0.0	-8.8	8.8	0.6
Nc1ccc(Br)cc1C(=O)c1ccccc1	1.11	99.8	-0.1	3.9	-3.9	1.3
NC1CCCCC1N=Cc1c(O)n(Cc2ccc(F)cc2)c(=O)[nH]c1=O (stereo unspecified)	1.02	104.1	-0.2	-17.5	17.5	1.3
Cn1cc(NC(=O)CCl)cn1	1.26	94.5	-0.2	15.2	-15.2	-2.7
SMILES	NF-kB neuron act	STAT1 activator	Hsp70 act	APP 5UTR inh	APP 5'UTR act	Wee1 degr inh
Cc1ccc(N)c(C(=O)c2ccc(Br)cc2)c1	1.21	112.6	0.2	-5.0	5.0	9.9*
CC(=O)Nc1ccccc1C(=O)OCc1ccc(C(=O)c2ccccc2)cc1	1.15	107.2	-0.3	-20.2	20.2	1.8
C/C(=N\NC(=O)c1ccccc1O)c1c(O)n(Cc2ccccc2)c(=O)[nH]c1=O	.	.	.	.	.	1.6
C=C1[C@@H](C)[C@H]2[C@H](Cc3ccccc3)NC(=O)[C@]23OC(=O)/C=C/[C@H](O)CCC[C@@H](C)C/C=C/[C@H]3[C@@H]1O	.	.	0.5	54.3*	-54.3	-1.0
CN(C)c1ccc(C(=O)c2ccc(N(C)C)cc2)cc1	2.62	134.3*	0.0	.	.	4.0
COc1ccc(C2NCc3ccc4c(c3-n3cccc32)OCO4)cc1O (stereo unspecified)	2.87	97.2	0.1	94.1*	-94.1	0.7
NC1=Nc2ccccc2Oc2ccccc21	1.17	88.4	-0.5	-14.3	14.3	10.2*
CC(C)C(C)(NC(=O)c1cccn(Cc2ccc3c(c2)OC(F)(F)O3)c1=O)C(N)=O (stereo unspecified)	0.82	101.8	-0.1	1.8	-1.8	1.7
O=C(c1sc2ccccc2c1Cl)N1CCC2(CC1)OCCO2	1.24	104.2	-0.3	-8.2	8.2	-0.1
C/C(=N\N1CCCCCC1)c1c(O)n(-c2ccc(C)cc2)c(=O)[nH]c1=O	1.21	104.2	0.2	-8.7	8.7	1.6
O=C1NC(=O)C(=Cc2ccc(N3CCOCC3)cc2)C(=O)N1	1.19	97.6	-0.1	-9.9	9.9	-1.4
C[C@H]1CCC/C=C/C2C[C@H](O)CC2[C@H](O)/C=C/C(=O)O1 (stereo partly specified)	0.52	58.5	-0.5	91.4*	-91.4	-4.5
Cc1c(CCN)ccc2c1[nH]c1ccccc12	.	.	.	.	.	-4.1
CC(C)CN(CC(C)C)c1ccc(C=C2C(=O)NC(=S)NC2=O)cc1[N+](=O)[O-]	1.16	95.5	-0.2	-8.7	8.7	-2.1
Nc1c2c(nc3sc4c(c13)CCCC4)CCCCC2	3.8*	124.2	0.2	-55.6	55.6	5.6
Cc1ccc(N2C(=O)NC(=O)/C(=C\C=C\c3ccco3)C2=O)cc1	.	.	.	.	.	-1.9
CN(C(=O)Oc1cccc2cccnc12)c1ccccc1	0.93	93.4	-0.2	0.5	-0.5	-3.2
O=P(Nc1cccnc1)(Oc1ccccc1Cl)Oc1ccccc1Cl	1.24	99.9	0.2	-2.6	2.6	0.1
CC(C)c1oc(=O)cc2c1[C@@H](O)[C@H]1OC(=O)[C@@]3(C)CC[C@@H](O)[C@@]2(C)C13 (stereo partly specified)	3.31*	87.8	-0.3	-22.4	22.4	7.1
O=C(C1CC(c2ccc(F)cc2)=NO1)N1CCC2(CC1)OCCO2 (stereo unspecified)	1.75	128.0	0.8	-33.2	33.2	2.4
O=C1NC(=O)C(=Cc2ccc3c(c2)OCO3)C(=O)N1	1.11	108.9	-0.2	-22.0	22.0	9.1*
Cc1ccccc1N1C(=O)NC(=O)/C(=C\c2cnn(-c3ccccc3)c2)C1=O	1.17	105.4	-0.2	-13.8	13.8	0.3
O=C(Nc1ccc(OC(=O)N2CCCC2)cc1)N1CCOCC1	1.02	98.9	-0.2	3.6	-3.6	-1.5

Screening data deposited in PubChem BioAssay by several laboratories.
